Only some compounds are listed: those with a hit (about 1.1% of all), similar ones and a draw of the others.
AI-2 QS mod: modulators of Vibrio harveyi AI-2 quorum sensing system. Vibrio harveyi JMH597 AI-2 luminescence/OD600 ratio, 9 h; active compounds read low; strain lacks LuxN and CqsS sensors; 0 = neutral-control median. activity change, % at 7.5 µM. 300,000 compounds, 0.4% hits. AID 2094; in the data active = activity change below about -75%, passing the limit was not always enough; inconclusive = no clear call, values can overlap the other calls;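 note: luminescence divided by OD600 gain over 9 h not by final OD600 alone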
Pemphigus Ab inh: blocks pemphigus antibody binding to human desmoglein-3; DSG3-coupled beads, scFv-anti-DSG3-GFP binding, flow cytometry; active compounds read low; AID 588358; P32926; binding (percent of control), % at 10 µM; 310,000 compounds, 0.48% hits;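 active = binding more than 3 SD below its plate's average and above zero; inconclusive = below that plate limit but binding exactly zero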;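 note: hits lower antibody fragment binding to DSG3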
NTR1 agonist: activates human neurotensin receptor 1 | P30989 | NTR1-U2OS beta-arrestin-GFP spot imaging, agonist mode | activation, % at 20 µM | 330,000 compounds, 0.17% hits | AID 493036;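 active = activation at or above 40% of the spot to cytoplasm intensity ratio, with at least 20 cells analyzed; inconclusive = wells under 20 cells, flagged as cytotoxic or low count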;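 note: 0% = DMSO without peptide and 100% = 100 nM NTR1 peptide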
VLA-4 inh: inhibition in a human VLA-4 binding assay; VLA-4 expressing cells, ligand binding flow cytometry; inhibition, % (about 7 µM as worked out from the volumes in the protocol); 330,000 compounds, 0.2% hits; AID 2557; in the data active = inhibition above about 50%
Target sequence (P13612 whole entry, looked up): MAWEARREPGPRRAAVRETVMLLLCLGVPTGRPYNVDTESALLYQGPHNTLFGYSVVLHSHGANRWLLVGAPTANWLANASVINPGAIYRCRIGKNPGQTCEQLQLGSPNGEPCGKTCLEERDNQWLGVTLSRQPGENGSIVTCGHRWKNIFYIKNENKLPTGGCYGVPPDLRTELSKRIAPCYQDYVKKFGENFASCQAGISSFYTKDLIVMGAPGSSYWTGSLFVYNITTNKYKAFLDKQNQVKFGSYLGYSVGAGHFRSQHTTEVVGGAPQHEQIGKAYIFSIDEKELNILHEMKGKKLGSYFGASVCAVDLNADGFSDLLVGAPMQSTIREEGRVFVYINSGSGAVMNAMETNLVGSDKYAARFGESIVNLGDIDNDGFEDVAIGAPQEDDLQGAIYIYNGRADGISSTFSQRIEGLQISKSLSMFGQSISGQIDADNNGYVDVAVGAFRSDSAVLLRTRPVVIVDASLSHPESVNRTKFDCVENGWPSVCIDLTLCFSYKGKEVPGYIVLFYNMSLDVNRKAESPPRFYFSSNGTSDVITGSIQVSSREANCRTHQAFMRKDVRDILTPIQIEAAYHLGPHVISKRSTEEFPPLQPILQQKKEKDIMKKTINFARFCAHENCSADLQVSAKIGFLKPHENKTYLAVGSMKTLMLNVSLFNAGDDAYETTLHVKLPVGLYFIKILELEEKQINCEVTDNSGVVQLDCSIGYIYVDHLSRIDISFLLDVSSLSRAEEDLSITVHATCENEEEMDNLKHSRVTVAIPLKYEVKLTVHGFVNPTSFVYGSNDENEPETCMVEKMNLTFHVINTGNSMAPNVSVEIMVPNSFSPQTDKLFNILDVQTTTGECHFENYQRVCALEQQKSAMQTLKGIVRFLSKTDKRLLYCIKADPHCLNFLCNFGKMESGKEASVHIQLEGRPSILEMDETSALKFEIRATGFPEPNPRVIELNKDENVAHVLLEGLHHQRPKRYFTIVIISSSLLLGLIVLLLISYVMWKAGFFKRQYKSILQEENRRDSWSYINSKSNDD
JMH597 growth rt: retest Vibrio harveyi JMH597 growth inhibition; shares compounds with AI-2 QS mod; OD600 absorbance, 9 h; lacks LuxN and CqsS sensors; growth inhibition, % at 7.5 µM; 750 compounds, 1% hits; AID 2726;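 active = every replicate shows growth inhibition above 50%; inconclusive = at least half, but not all, replicates pass that cutoff; inactive = fewer than half of replicates pass it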
BB721 const-QS lum: retest counter-screen: lowers luminescence of constitutive-QS Vibrio harveyi BB721; shares compounds with AI-2 QS mod; 9 h; inhibition, % at 7.5 µM; 750 compounds, 95% hits; AID 2727;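 active = inhibition above about 80% in every replicate, not just on average, limit read from the data; inconclusive = at least half of replicates past the limit, but not all; inactive = fewer than half of replicates past the limit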
BB721 growth rt: retest: inhibitors of Vibrio harveyi BB721 growth; shares compounds with AI-2 QS mod; OD600 absorbance, 9 h; growth inhibition, % at 7.5 µM; 750 compounds, 3% hits; AID 2728;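 active = every replicate shows growth inhibition above 50%; inconclusive = at least half but not all replicates above 50% inhibition; inactive = under half of replicates above 50% inhibition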
AI-2 QS JMH597: Vibrio harveyi AI-2 signaling luminescence modulation – JMH597 strain, confirmation; shares compounds with AI-2 QS mod; Vibrio harveyi JMH597 AI-2 quorum sensing luminescence, 9 h; luxN and CqsS knockout, AI-2 only; inhibition, % at 7.5 µM; 750 compounds, 97% hits; AID 2736;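 active = every replicate shows more than 75% inhibition of signal versus neutral control wells; inconclusive = half to three quarters of replicates exceed 75% inhibition; inactive = fewer than half of replicates exceed 75% inhibition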
Starred values were filed as active, the others as inactive; ? = inconclusive; · = no result shown.

SMILES	AI-2 QS mod	Pemphigus Ab inh	NTR1 agonist	VLA-4 inh	JMH597 growth rt	BB721 const-QS lum	BB721 growth rt	AI-2 QS JMH597
O=C1NCCCC1C(=O)N/N=C/c1cccc(Cl)c1 (stereo unspecified)	-79.4*	·	-0.5	2.5	-13.3	89.2*	1.5	92.8*
Oc1ccc(Cl)cc1CNc1cnc2ccccc2c1	-97.0*	111.6	10.2	-1.5	14.1	99.5*	15.3	99.6*
COc1ccc(NC(=O)CSc2nc3ncccc3[nH]2)cc1OC	11.9	102.0	1.3	0.9	·	·	·	·
CC(=O)c1ccc(NC(=S)NC(=O)/C=C/c2ccco2)cc1	26.5	118.4	-0.2	9.4	·	·	·	·
COC(=O)/C=C/C(=O)Nc1ccc(O)c(Cl)c1	-93.0*	79.5	0.1	6.8	21.8	95.9*	42.0	95.5*
O=C(CNc1ccc(Br)cc1)c1ccc(O)cc1	-82.3*	105.8	-0.1	5.8	-12.6	90.1*	-42.2	92.5*
COc1ccc(C2(C)NC(=O)N(CC(=O)Nc3ccc(S(=O)(=O)N4CCCC4)cc3)C2=O)cc1 (stereo unspecified)	-90.0*	97.8	0.8	7.2	-31.5	88.9*	-10.8	94.0*
COc1ccc(NC(=O)CSCc2cc(=O)n3cc(C)sc3n2)cc1	54.2	·	-1.4	13.3	·	·	·	·
CCN1C(=O)[C@H]2[C@@H](c3ccc(C)cc3)N[C@]3(CCCN(Cc4ccccc4)C3=O)[C@H]2C1=O	·	105.9	·	·	·	·	·	·
O=C(CCCCCN1C(=O)c2ccccc2C1=O)NC1CCCC1	15.7	·	-0.6	32.5	·	·	·	·
Cc1nn(CC(=O)Nc2ccc(S(N)(=O)=O)cc2)c(=O)c2ccccc12	-83.9*	104.2	0.4	5.4	-11.4	97.9*	-14.0	98.6*
C/C(=N\Nc1cc(-c2ccccc2)nc(-c2ccc(Br)cc2)n1)c1cccc(N)c1	-11.2	89.7	2.2	5.7	·	·	·	·
Cc1ccc(CN(C)C(=O)c2cc(COc3cccc(C(F)(F)F)c3)on2)o1	-81.5*	·	2.1	-3.6	65.4*	95.4*	86.6*	96.4*
N/C(=N\OC(=O)CCc1ccccc1)c1ccccc1Cl	-85.5*	106.2	2.4	30.4	9.1	92.1*	4.1	92.5*
C=CCC1(CC=C)CC(Cc2cnccn2)N(C(=O)OC(C)(C)C)C1 (stereo unspecified)	·	100.7	·	·	·	·	·	·
Cc1ncoc1C(=O)Nc1ccc(Oc2ccccc2)cc1	-96.3*	100.7	0.4	4.4	15.1	98.8*	6.0	99.2*
O=C(COc1ccc2ccccc2c1)NNC(=O)c1cnccn1	-6.4	93.1	0.3	-3.5	·	·	·	·
Cc1noc(C)c1NC(=O)Nc1ccc2c(c1)C(=O)N([C@H](C)CO)C[C@H](C)[C@@H](CN(C)S(=O)(=O)c1ccc(Cl)cc1)OCCCC[C@@H](C)O2	·	99.5	·	·	·	·	·	·
Cn1nc(C(F)(F)F)c2cc(NC(=O)OCc3ccc(F)cc3)sc21	-92.8*	113.7	-5.3	10.2	13.2	98.7*	39.9	98.1*
CN1CCN(C(CNS(=O)(=O)c2ccc([N+](=O)[O-])cc2)c2ccc(F)cc2)CC1 (stereo unspecified)	24.4	102.2	0.4	-1.7	·	·	·	·
O=C(COC(=O)c1ccc(Br)o1)Nc1nc2ccccc2s1	?	102.7	-0.7	5.9	15.9	93.5*	24.0	95.3*
O=C(Cc1ccccc1)N/N=C/c1cccs1	-18.8	90.3	-1.4	7.9	·	·	·	·
c1ccc(SCc2cc(-c3ccccc3)no2)cc1	-91.6*	107.3	1.4	0.2	14.2	98.6*	-15.0	98.9*
O=C(Nc1ccc(Oc2ccc(NC(=O)c3ccco3)c(NC(=O)c3ccco3)c2)cc1)c1ccco1	13.1	93.5	2.5	8.9	·	·	·	·
O=C(Cn1nnc2ccccc21)Nc1ccc([N+](=O)[O-])cc1	-92.3*	94.4	0.9	-8.2	-20.9	98.5*	-35.4	99.2*
SMILES	AI-2 QS mod	Pemphigus Ab inh	NTR1 agonist	VLA-4 inh	JMH597 growth rt	BB721 const-QS lum	BB721 growth rt	AI-2 QS JMH597
COc1ccccc1NC(=O)Cn1nnc(-c2ccccc2NS(=O)(=O)c2ccccc2)n1	23.9	132.2	0.7	3.1	·	·	·	·
CCCc1cc(C(=O)Nc2cccc(-c3nn[nH]n3)c2)sc1C	·	101.2	·	·	·	·	·	·
O=C(Cn1cnc2ccccc2c1=O)Nc1ccc(N2CCOCC2)cc1	-25.2	119.5	-0.1	16.9	·	·	·	·
CC(=O)c1c(C)[nH]c(C(=O)NCc2cccc(Cl)c2)c1C	11.0	·	-1.9	-1.6	·	·	·	·
CC(C)C(=O)OCc1cn(-c2ccc(Cl)c(Cl)c2)nn1	-82.1*	99.0	1.4	3.7	1.6	95.1*	-10.9	95.9*
CC1SC(C)C(=O)N(CC(=O)Nc2ccc([N+](=O)[O-])cc2)C1=O (stereo unspecified)	-93.9*	107.5	3.3	11.8	24.8	98.8*	19.0	99.2*
COc1cc(/C=N/Nc2ccccc2[N+](=O)[O-])cc(OC)c1O	7.5	91.5	1.1	-3.2	·	·	·	·
C(=N\c1ncnc2sccc12)/NOCc1ccccc1	-94.7*	96.9	0.1	3.2	-10.7	97.7*	-24.1	98.3*
COc1cccc(/C=C/C(=O)NCc2ccc3c(c2)OCO3)c1	-85.6*	113.0	2.7	17.6	0.6	94.8*	1.4	95.7*
C[C@@H]1CN([C@@H](C)CO)C(=O)c2cc(Br)cnc2O[C@H]1CN(C)C(=O)Nc1ccc2c(c1)OCO2	·	95.8	·	·	·	·	·	·
O=C(Nc1ccc(Oc2ccc3ccccc3c2)cc1)c1ccco1	-95.7*	104.0	0.3	-3.8	30.9	99.2*	102.3*	99.1*
CCCC(C(=O)NC1CCCC1)N(C(=O)Cn1nnc(-c2ccc(C)o2)n1)c1ccccc1F (stereo unspecified)	2.8	·	-0.7	·	·	·	·	·
Cc1ccc(CCN2CC(C(=O)NC3CCC(C)CC3)CC2=O)cc1 (stereo unspecified)	·	97.7	·	·	·	·	·	·
COc1ccc(NS(=O)(=O)c2ccc(N3CCOCC3)c(N)c2)cc1	·	100.4	-0.9	0.1	·	·	·	·
Cc1noc(C)c1NC(=O)N(C)C[C@H]1Oc2ccc(NS(=O)(=O)c3cccs3)cc2C(=O)N([C@H](C)CO)C[C@@H]1C	·	·	-1.8	15.1	·	·	·	·
COc1cccc(OCc2nc(-c3cccc([N+](=O)[O-])c3)no2)c1	-83.4*	97.9	1.5	4.6	13.6	86.3*	-20.6	93.0*
O=C(Oc1ccccc1)N1CCCC1	3.5	103.9	1.5	4.5	·	·	·	·
CCOC(=O)C1CCCN(S(=O)(=O)c2cccs2)C1 (stereo unspecified)	?	100.1	-0.3	0.0	16.8	98.6*	-17.6	99.8*
CCc1ccc(Nc2ccc3nonc3c2[N+](=O)[O-])cc1	3.3	·	-0.7	-0.5	·	·	·	·
O=c1c2ccccc2nc(SCc2ccc([N+](=O)[O-])cc2)n1-c1ccc(Cl)cc1	11.8	90.7	2.1	-11.8	·	·	·	·
O=C(C#Cc1ccccc1)NCc1ccccc1F	-85.3*	116.3	-0.7	-22.3	16.1	94.1*	15.4	95.0*
O=C(N/N=C/c1cc2c(cc1[N+](=O)[O-])OCO2)c1ccccn1	2.6	73.6	0.1	-4.0	·	·	·	·
CC(=O)c1sc(-c2ccccc2)cc1NS(=O)(=O)c1ccc(C)cc1	13.1	113.0	-1.3	-7.8	·	·	·	·
Cc1cccc(Nc2cc(=O)n(C)c(=O)n2C)c1	·	93.2	·	·	·	·	·	·
c1ccc2c(c1)COc1c3ncccc3nn1-2	·	98.3	·	·	·	·	·	·
